High-throughput results deposited in PubChem BioAssay by several laboratories.
Sampled rows, rich in hits. Any-hit rate of the full collection: about 1.8%.
MazF activator = MazEF (E. coli) toxin RNase activation. 350,000 tested, 0.32% active. P0AE70. FAM/BHQ RNA-DNA oligo cleavage fluorescence, 5 h. activation, % at 20 µM. AID 504720; in the data active = activation above about 50%
Target sequence (P0AE70 whole entry, looked up): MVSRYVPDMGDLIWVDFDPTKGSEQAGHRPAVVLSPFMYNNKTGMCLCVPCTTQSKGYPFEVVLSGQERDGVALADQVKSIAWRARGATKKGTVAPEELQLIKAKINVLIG
PfHsp40 yeast = restores yeast growth despite PfHsp40 toxicity | S. cerevisiae expressing PfHsp40, growth rescue, ATP luminescence | growth rescue, % at 12.5 µM | 340,000 tested, 0.68% active | AID 504582; in the data active = growth rescue above about 28%, passing the limit was not always enough;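 also: yeast W303a lacking pdr1 and pdr3 grown in galactose medium; growth measured after three days at 30 °C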
PrPC surface inh = cell surface PrPC inhibition, primary TR-FRET screen; P04156; AID 720596; TR-FRET read-out; inhibition, % at 13.8 µM; 370,000 tested, 0.43% active; in the data active = inhibition above about 24%; also: 0% = median of the test wells and 100% = reference compound wells
PrP 5UTR inh = suppresses PrP 5' UTR mRNA reporter expression. cell-based PrP 5' UTR mRNA reporter, plate reader. inhibition, % (no concentration beside the values). 340,000 tested, 0.35% active. AID 488862; in the data active = inhibition above about 52%; also: 0 = median of the neutral control wells
SSB-PriA inh = K. pneumoniae PriA-SSBct interaction inhibition | 430,000 tested, 0.6% active | AID 1272365 | inhibition, % at 33 µM | AlphaScreen SSBct-PriA binding, biotinylated peptide; in the data active = inhibition mostly above about 37%, no sharp cut-off; inactive = mostly below about 20%;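 also: plate controls were negative control peptide for no effect and reference peptide for full effect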
* marks the source's active call; other numbers are inactive results.

Results for COc1ccccc1CCNC(=O)C1CCN(c2cc(C3CC3)ncn2)CC1 ?
SSB-PriA inh: -1

How did COc1cccc(CN(C)C(=O)c2cccc(S(=O)(=O)NCc3ccccc3)c2)c1OC do in these assays?
MazF activator: 6; PfHsp40 yeast: -1; PrPC surface inh: -1; PrP 5UTR inh: -12; SSB-PriA inh: -5

What do the screens show for `Cc1ccc(S(=O)(=O)NC(=O)Nc2ccc(N(C)C)cc2)cc1`?
MazF activator: 9; PfHsp40 yeast: 0; PrPC surface inh: -30; PrP 5UTR inh: -33; SSB-PriA inh: 83*

Results for Cc1ccc(OCC(O)CN2C(=O)NC(C)(C)C2=O)cc1 (centres undefined) ?
MazF activator: 1; PfHsp40 yeast: 53*; PrPC surface inh: 0; PrP 5UTR inh: -13; SSB-PriA inh: -23

Results for COc1ccc(N2CCN(C(=O)NC3CCCCC3)CC2)cc1 ?
MazF activator: 11; PfHsp40 yeast: 0; PrPC surface inh: 2; PrP 5UTR inh: -20; SSB-PriA inh: -13

Results for COc1ccc(OC)c2sc(NNC(=O)c3ccc(S(=O)(=O)N(C)C)cc3)nc12 ?
SSB-PriA inh: 42*

What do the screens show for `Cc1nn(-c2ccccc2)c(N2CCCC2)c1/C=N/Nc1ccc(S(N)(=O)=O)cc1[N+](=O)[O-]`?
MazF activator: 6; PfHsp40 yeast: -1; PrPC surface inh: -2; PrP 5UTR inh: -10

Results for CCOC(=O)N1CCN(S(=O)(=O)c2ccc(C(=O)Nc3sc4c(c3C(=O)OC)CCN(C)C4)cc2)CC1 ?
MazF activator: 295*; PfHsp40 yeast: 0; PrPC surface inh: -7; PrP 5UTR inh: -26; SSB-PriA inh: 5

How did COc1ccc(C2/C(=C(/O)c3ccc4c(c3)CC(C)O4)C(=O)C(=O)N2Cc2cccnc2)cc1 (centres undefined) do in these assays?
MazF activator: 9; PfHsp40 yeast: -3; PrPC surface inh: -1; PrP 5UTR inh: 2

Results for O=C(O)c1ccc(C2CCCC2)cn1 ?
SSB-PriA inh: 100*

How did Oc1ccc2ccccc2c1C=NCc1ccccc1 do in these assays?
MazF activator: -1; PfHsp40 yeast: 3; PrPC surface inh: 6; PrP 5UTR inh: -23; SSB-PriA inh: 6

How did Cc1cc(C)c(C(=O)N(C)CC2CCCN(CCc3ccccc3F)C2)o1 (centres undefined) do in these assays?
MazF activator: 5; PfHsp40 yeast: -1; PrPC surface inh: -3; PrP 5UTR inh: -8; SSB-PriA inh: -1

How did COCOCCn1cc(CN2CCS(=O)(=O)N(Cc3ccc(-c4ccncc4)cc3)C(C)C2=O)nn1 (centres undefined) do in these assays?
MazF activator: 5; PrPC surface inh: 3

How did CCCCC(=O)N/N=C(C)/C=C/c1ccccc1F do in these assays?
MazF activator: -2; PfHsp40 yeast: -1; PrPC surface inh: 2; PrP 5UTR inh: -63

What do the screens show for `O=C(NCc1cccs1)C1CCN(S(=O)(=O)c2cccs2)CC1`?
MazF activator: -16; PfHsp40 yeast: -1; PrPC surface inh: 5; PrP 5UTR inh: -1; SSB-PriA inh: -14

Results for CN1CCc2cc(C(CNS(=O)(=O)c3cccs3)N3CCCC3)ccc21 (centres undefined) ?
SSB-PriA inh: 16

Results for O=C(NCc1cccs1)C1CCN(S(=O)(=O)N2CCCC2)CC1 ?
MazF activator: 8; PfHsp40 yeast: 33*; PrPC surface inh: -6; PrP 5UTR inh: -14; SSB-PriA inh: -16

What do the screens show for `COC(=O)c1cn(-c2ccccc2)nc1-c1ccncc1`?
MazF activator: -1; PfHsp40 yeast: -1; PrPC surface inh: -3; PrP 5UTR inh: -28; SSB-PriA inh: -16

How did O=C(N/N=C/C(Cl)=C/c1ccc([N+](=O)[O-])cc1)C(=O)Nc1ccc(C(=O)O)cc1 do in these assays?
MazF activator: 16; PfHsp40 yeast: 85*; PrPC surface inh: -18; PrP 5UTR inh: -7; SSB-PriA inh: inactive

Results for N/C(=N\OC(=O)c1cccc2ccccc12)c1cccc([N+](=O)[O-])c1 ?
MazF activator: 55*; PfHsp40 yeast: 0; PrPC surface inh: 1; PrP 5UTR inh: -17

How did O=C(O)c1ccn2c(C(=O)c3ccc(Cl)cc3)c(-c3ccccc3)cc2c1 do in these assays?
MazF activator: 7; PfHsp40 yeast: 72*; PrPC surface inh: -1; PrP 5UTR inh: 2; SSB-PriA inh: -5

How did CCC(Oc1ccccc1)C(=O)Nc1nnc(C)s1 (centres undefined) do in these assays?
MazF activator: -5; PfHsp40 yeast: -2; PrPC surface inh: -3; PrP 5UTR inh: -1; SSB-PriA inh: -15

Results for C/C(=N\Nc1nc2ccccc2[nH]1)c1ccc2c(c1)OCCO2 ?
MazF activator: 16; PfHsp40 yeast: 2; PrPC surface inh: 2; PrP 5UTR inh: -36

How did Cc1nn(-c2ccc(F)cc2)c(Cl)c1C=NNC(=O)c1cccs1 do in these assays?
SSB-PriA inh: 6

Results for COc1ccc(N=NC2C(=O)N(c3ccccc3)N=C2C)cc1 (centres undefined) ?
MazF activator: -5; PfHsp40 yeast: 16; PrPC surface inh: 6; PrP 5UTR inh: -1; SSB-PriA inh: 43*

Results for CCCC(C)Sc1nc2c([nH]1)c(=S)n(C)c(=O)n2C (centres undefined) ?
MazF activator: 10; PfHsp40 yeast: 38*; PrPC surface inh: 15; PrP 5UTR inh: -5; SSB-PriA inh: -3

How did CCn1c(SCC(=O)Nc2ccc(NC(C)=O)cc2)nc2c([nH]c3ccccc32)c1=O do in these assays?
MazF activator: -14; PfHsp40 yeast: 41*; PrPC surface inh: 0; PrP 5UTR inh: -8; SSB-PriA inh: 2

What do the screens show for `C[C@H](CO)N1C[C@H](C)[C@@H](CN(C)S(=O)(=O)c2ccc(F)cc2)Oc2c(NC(=O)NC3CCCCC3)cccc2C1=O`?
MazF activator: 5; PfHsp40 yeast: -1; PrPC surface inh: 4; PrP 5UTR inh: -21; SSB-PriA inh: 8

Results for CC1CCC2C(C)C(=O)OC3OC4(C)CCC1C32OO4 (centres undefined) ?
MazF activator: -6; PfHsp40 yeast: 137*; PrPC surface inh: 0; PrP 5UTR inh: -25; SSB-PriA inh: 3

Results for Cc1ccc(NC(=O)CSc2ncnc3ccccc23)cc1Cl ?
SSB-PriA inh: -7

Results for O=C(CSc1ccc(-c2ccccn2)nn1)N1CCCC1 ?
MazF activator: 18; PfHsp40 yeast: 91*; PrPC surface inh: 11; PrP 5UTR inh: -13; SSB-PriA inh: 24

Results for O=C(c1ccccn1)N1CCN(c2ccc(-c3ccccn3)nn2)CC1 ?
SSB-PriA inh: 157*

What do the screens show for `OC(CN1CCc2ccccc2C1)CN1c2ccccc2Sc2ccccc21` (centres undefined)?
SSB-PriA inh: 54*

What do the screens show for `CCC(=O)OCCNc1cc(Sc2nc3ccccc3s2)c2nonc2c1[N+](=O)[O-]`?
MazF activator: 17; PfHsp40 yeast: 0; PrPC surface inh: 1; PrP 5UTR inh: -23; SSB-PriA inh: -3

Results for O=C1C(=C(I)I)c2ccccc2-c2ccccc21 ?
MazF activator: -15; PfHsp40 yeast: 0; PrPC surface inh: 4; PrP 5UTR inh: -40; SSB-PriA inh: 81*

How did O=C1/C(=N\S(=O)(=O)c2cccs2)C([n+]2ccc(CCCc3ccccc3)cc2)=C([O-])c2ccccc21 do in these assays?
MazF activator: 8; PrPC surface inh: -15

What do the screens show for `NC(=O)CCN(C(=O)c1cccc(S(=O)(=O)N2CCc3ccccc32)c1)c1ccccc1`?
MazF activator: 5; PfHsp40 yeast: 47*; PrPC surface inh: -1; PrP 5UTR inh: -14; SSB-PriA inh: -5

How did O=c1cc(-c2ccccc2)oc2cc(O)c(O)c(O)c12 do in these assays?
MazF activator: 3; PfHsp40 yeast: 141*; PrPC surface inh: 0; PrP 5UTR inh: -55; SSB-PriA inh: -3

How did Cc1ccc2cc3c(N)c(C(=O)Nc4c(C)[nH]c(=O)[nH]c4=O)sc3nc2c1 do in these assays?
MazF activator: 205*; PfHsp40 yeast: -1; PrPC surface inh: -1; PrP 5UTR inh: -16; SSB-PriA inh: -14

What do the screens show for `Cc1c(/C=N/Nc2nc3ccccc3[nH]2)c2ccccc2n1C`?
MazF activator: 1; PfHsp40 yeast: 5; PrPC surface inh: 17; PrP 5UTR inh: -35; SSB-PriA inh: inactive

How did C=CC(=O)Nc1ccc(N(C)c2ccnc(Nc3ccc(N4CCN(C)CC4)cc3)n2)cc1 do in these assays?
MazF activator: 4; PfHsp40 yeast: 0; PrPC surface inh: -2; PrP 5UTR inh: 46; SSB-PriA inh: 44*
